# From PubChem BioAssay (NCI)
# Compounds without any hit were thinned out: in the full panel of roughly 83,000, 20% have a hit.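 Percent growth is the endpoint: 0 to 100 indicates growth inhibition (40 means 60% inhibition), 0 means no net growth, and negative values indicate cell death.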 Activity calls are given as the source filed them. How the source made its calls: active means growth percent below 10; inactive means the rest.
# Test system: SK-OV-3 ovarian
# Test: NCI-60 one-dose screen, 48 h (100 = growth as untreated, 0 = no growth, -100 = all killed)
# Conditions: 10 µM unless noted
row,Structure (SMILES),growth
1,O=c1oc2c(cnc3ccccc32)cc1-c1ccsc1,104% (inactive)
2,C=CCc1c2c(c(OC)c3ccoc13)C(=O)/C(=C/c1ccccc1OC)O2,79.6% (inactive)
3,CC(=O)Nc1nc2ccc(NS(=O)(=O)c3cccc4c(N(C)C)cccc34)cc2[nH]1,88.1% (inactive)
4,O=C1C(Cl)=C(Oc2ccccc2)C(=O)c2ccccc21,103% (inactive)
5,O=C(O)/C(=C\c1ccc(Cl)cc1)c1ccc(Cl)cc1,111% (inactive)
6,OCc1cccc(-c2ccc3ncc(-c4nc(NC5CC5)ncc4F)n3c2)c1,14% (inactive)
7,C=CCn1cc(-c2nc3ccccc3s2)c2cc(-c3ccc4c5c(cccc35)C(=O)N(N)C4=O)ccc21,95.3% (inactive)
8,Cc1ccc(C(C(N)=O)C(C(N)=O)c2ccccc2)cc1 (stereo not given),114% (inactive)
9,CC(C)n1cnc2c(=S)nc[nH]c21,-99.9% (active)
10,CC(C)N1CN2C(=S)NC3C2N(C1)C(=S)N3C (stereo not given),109% (inactive)
11,S=C1CCSC(=S)N1CCCN1C(=S)CCSC1=S,112% (inactive)
12,CCN1CCN(Cc2cn(CC(=O)Nc3ccc4c(ccn4Cc4ccccc4)c3)nn2)CC1,92.7% (inactive)
13,CCOC(=O)CSc1ncnc2c1c(-c1ccccc1)c(-c1ccccc1)n2-c1ccc(C)cc1,56% (inactive)
14,O=C1/C(=C/c2ccc(Cl)c(Cl)c2)CN(C(=O)C(Cl)Cl)C/C1=C\c1ccc(Cl)c(Cl)c1,25.2% (inactive)
15,CCO/C=N/C1=C(C#N)C(c2ccc(OC)cc2)c2sc3c(F)cccc3c2O1 (stereo not given),49.6% (inactive)
16,COc1ccc(C(c2cc(OC)c(OC)c(OC)c2)N2CCN(c3ccccc3)CC2)cc1 (stereo not given),78.5% (inactive)

row,Structure (SMILES),growth
1,CCN(CC)CCOc1ccc(C(=C(C)c2ccc(Cl)cc2)c2ccc(OCCN(CC)CC)cc2)cc1,-79.9% (active)
2,CN1CCN(C(=O)c2ccc(NC(=O)Nc3ccc(-c4nc(N5CCOCC5)c5cccn5n4)cc3)cc2)CC1,-31.2% (active)
3,Cc1ccc(S(=O)(=O)N2CCCC2CO)cc1 (stereo not given),102% (inactive)
4,Nc1c(C(=O)Nc2ccccc2Cl)sc2nc3c(cc12)C(O)CCC3 (stereo not given),42.9% (inactive)
5,Cc1nc2sc(C(=O)Nc3ccccc3)c(N)c2cc1C(=O)c1ccccc1,4.72% (active)
6,O=C1CC(N2C(=O)/C(=C/C(Cl)=C\c3ccc([N+](=O)[O-])cc3)SC2=S)C(=O)N1c1ccc(Cl)cc1 (stereo not given),99.2% (inactive)
7,Cc1ccc(Cl)cc1Nc1nc(C(F)(F)F)ccc1C(=O)N/N=C/c1cccnc1,-15.3% (active)
8,CC(C)(C)n1cc(-c2ccnc(NCCCNS(=O)(=O)c3ccc(F)cc3)c2)c(-c2cccc(F)c2)n1,75.3% (inactive)
9,COC(=O)/C(CCC=C(C)C)=C1\[C@@H](OC(C)=O)C[C@@]2(C)[C@H]1C[C@@H](O)[C@H]1[C@@]3(C)CC[C@H](NCCN)[C@@H](C)[C@@H]3CC[C@@]12C,93.6% (inactive)
10,C=C1C(=O)O[C@H]2[C@H]1CC/C(COC(=O)NCc1ccc(Cn3c(=O)sn(CCI)c3=O)cc1)=C\CC[C@@]1(C)O[C@@H]21,109% (inactive)
11,COc1cc(-c2nc(SCC(C)C)nc(Nc3cccc4ccccc34)c2C#N)cc(OC)c1OC,110% (inactive)
12,Oc1c(Cl)cc(Cl)c2ccc(Cn3cc(-c4ccc(C(F)(F)F)cc4)nn3)nc12,104% (inactive)
13,CC1(C)CC2=C3C=C[C@@H]4[C@@]5(C)CCC(=O)C(C)(C)[C@@H]5CC[C@@]4(C)[C@]3(C)CC[C@@]2(C(=O)O)CC1=O,84.3% (inactive)
14,COC(=O)CCC(=O)C(=O)OC,3.77% [10 mM] (active)
15,COC(C(=O)[C@@H](O)[C@@H](C)O)[C@@H]1Cc2cc3cc(O[C@H]4C[C@@H](O[C@H]5C[C@@H](O)[C@H](O)C(C)O5)[C@H](O)C(C)O4)cc(O)c3c(O)c2C(=O)[C@H]1O[C@H]1C[C@@H](O[C@H]2C[C@@H](O[C@H]3C[C@@H](OC)[C@H](O)C(C)O3)[C@@H](O)C(C)O2)[C@H](O)C(C)O1 (stereo not given in full),32.3% (inactive)
16,CC(C)N1CCN(Cc2ccc3c(NNC(=O)c4ccccc4)nc4cc(F)ccc4n23)CC1,35% (inactive)

# Test system: IGROV1 ovarian
# Test: as above
# Conditions: 10 µM unless noted
row,Structure (SMILES),growth
1,O=c1oc2ccc([N+](=O)[O-])cc2cc1Br,119% (inactive)
2,O=C1/C(=C/c2ccccc2Br)COc2ccc(O)c(O)c21,-19.4% (active)
3,COc1cc2c(c(OC)c1OC)-c1ccc(OC)c(=O)cc1[C@@H](NC(=O)CCl)CC2,14.1% (inactive)
4,O=C(c1ccccc1)C1C(=O)N2C(=S)N(c3ccccc3)C(=O)C2C1c1ccc(Cl)cc1 (stereo not given),54.2% (inactive)
5,CCOc1ccc(NC(=O)CSc2oc(-c3ccccc3)nc2S(=O)(=O)c2ccc(F)cc2)cc1,94.8% (inactive)
6,COc1cc(-n2cc(-c3cc(O)c(C/C=C(\C)CCC=C(C)C)c(O)c3)nn2)cc2c1O[C@]1(C)CC[C@@H](O)C(C)(C)[C@H]1C2,23.8% (inactive)
7,CCOC(=O)/C=C1\S/C(=N\Nc2cc(=O)[nH]c3ccc(Cl)cc23)N(c2ccccc2)C1=O,62.9% (inactive)
8,O=c1oc2c(cnc3ccccc32)cc1-c1ccsc1,103% (inactive)
9,C=CCc1c2c(c(OC)c3ccoc13)C(=O)/C(=C/c1ccccc1OC)O2,54.8% (inactive)
10,CC(=O)Nc1nc2ccc(NS(=O)(=O)c3cccc4c(N(C)C)cccc34)cc2[nH]1,51.5% (inactive)
11,O=C1C(Cl)=C(Oc2ccccc2)C(=O)c2ccccc21,80.7% (inactive)
12,O=C(O)/C(=C\c1ccc(Cl)cc1)c1ccc(Cl)cc1,71.2% (inactive)
13,OCc1cccc(-c2ccc3ncc(-c4nc(NC5CC5)ncc4F)n3c2)c1,-13.3% (active)
14,C=CCn1cc(-c2nc3ccccc3s2)c2cc(-c3ccc4c5c(cccc35)C(=O)N(N)C4=O)ccc21,69.8% (inactive)
15,Cc1ccc(C(C(N)=O)C(C(N)=O)c2ccccc2)cc1 (stereo not given),105% (inactive)
16,CC(C)n1cnc2c(=S)nc[nH]c21,114% (inactive)
17,CC(C)N1CN2C(=S)NC3C2N(C1)C(=S)N3C (stereo not given),103% (inactive)
18,S=C1CCSC(=S)N1CCCN1C(=S)CCSC1=S,85.8% (inactive)
19,CCN1CCN(Cc2cn(CC(=O)Nc3ccc4c(ccn4Cc4ccccc4)c3)nn2)CC1,105% (inactive)

row,Structure (SMILES),growth
1,CCOC(=O)CSc1ncnc2c1c(-c1ccccc1)c(-c1ccccc1)n2-c1ccc(C)cc1,79.9% (inactive)
2,O=C1/C(=C/c2ccc(Cl)c(Cl)c2)CN(C(=O)C(Cl)Cl)C/C1=C\c1ccc(Cl)c(Cl)c1,-74.3% (active)
3,CCO/C=N/C1=C(C#N)C(c2ccc(OC)cc2)c2sc3c(F)cccc3c2O1 (stereo not given),44.4% (inactive)
4,COc1ccc(C(c2cc(OC)c(OC)c(OC)c2)N2CCN(c3ccccc3)CC2)cc1 (stereo not given),72.7% (inactive)
5,CCN(CC)CCOc1ccc(C(=C(C)c2ccc(Cl)cc2)c2ccc(OCCN(CC)CC)cc2)cc1,-86.9% (active)
6,CN1CCN(C(=O)c2ccc(NC(=O)Nc3ccc(-c4nc(N5CCOCC5)c5cccn5n4)cc3)cc2)CC1,-29.2% (active)
7,Cc1ccc(S(=O)(=O)N2CCCC2CO)cc1 (stereo not given),90.6% (inactive)
8,Nc1c(C(=O)Nc2ccccc2Cl)sc2nc3c(cc12)C(O)CCC3 (stereo not given),57.2% (inactive)
9,Cc1nc2sc(C(=O)Nc3ccccc3)c(N)c2cc1C(=O)c1ccccc1,56.8% (inactive)
10,O=C1CC(N2C(=O)/C(=C/C(Cl)=C\c3ccc([N+](=O)[O-])cc3)SC2=S)C(=O)N1c1ccc(Cl)cc1 (stereo not given),10.2% (inactive)
11,Cc1ccc(Cl)cc1Nc1nc(C(F)(F)F)ccc1C(=O)N/N=C/c1cccnc1,8.35% (active)
12,CC(C)(C)n1cc(-c2ccnc(NCCCNS(=O)(=O)c3ccc(F)cc3)c2)c(-c2cccc(F)c2)n1,68.6% (inactive)
13,COC(=O)/C(CCC=C(C)C)=C1\[C@@H](OC(C)=O)C[C@@]2(C)[C@H]1C[C@@H](O)[C@H]1[C@@]3(C)CC[C@H](NCCN)[C@@H](C)[C@@H]3CC[C@@]12C,86.6% (inactive)
14,C=C1C(=O)O[C@H]2[C@H]1CC/C(COC(=O)NCc1ccc(Cn3c(=O)sn(CCI)c3=O)cc1)=C\CC[C@@]1(C)O[C@@H]21,-75.5% (active)
15,COc1cc(-c2nc(SCC(C)C)nc(Nc3cccc4ccccc34)c2C#N)cc(OC)c1OC,106% (inactive)
16,Oc1c(Cl)cc(Cl)c2ccc(Cn3cc(-c4ccc(C(F)(F)F)cc4)nn3)nc12,78.9% (inactive)
17,CC1(C)CC2=C3C=C[C@@H]4[C@@]5(C)CCC(=O)C(C)(C)[C@@H]5CC[C@@]4(C)[C@]3(C)CC[C@@]2(C(=O)O)CC1=O,85.3% (inactive)
18,COC(=O)CCC(=O)C(=O)OC,9.89% [10 mM] (active)
19,CC(C)N1CCN(Cc2ccc3c(NNC(=O)c4ccccc4)nc4cc(F)ccc4n23)CC1,21.4% (inactive)
